Compound activity from PubChem.
ELG1 repair inh – qHTS screen for small molecules that inhibit ELG1-dependent DNA repair in human embryonic kidney (HEK293T) cells expressing luciferase-tagged ELG1; HEK293T ELG1-luciferase reporter, luminescence, 16 h; DNA damage induced by 5-fluorouridine; Potency, µM (top dose mostly 46.1 µM), most hits filed as inhibitors; hit rate 2.3% among 330,000; note: nearly all actives have a fitted effect of over 55% in size
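HEK293T cells expressing luciferase-tagged ELG1 (2,000/well) received 5-Fluorouridine plus compound or DMSO for 16 hr at 37 °C. Luciferase was read by ONE-Glo luminescence after 30 min at room temperature.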
Rab9 prom act – qHTS Assay for Rab9 Promoter Activators. Huh7 Rab9 promoter-luciferase reporter, luminescence, 24 h. Potency, µM (highest dose often 9.22 µM), actives largely listed as activators. hit rate 2.8% among 320,000. AID 485297, 2010; note: nearly all actives have a fitted effect of over 60% in size
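Measured in stably transfected Huh7 cells bearing a Rab9 promoter–luciferase construct: 24 h compound treatment at 37 °C, followed by luminescence detection.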
FLuc counter – qHTS profiling assay for firefly luciferase inhibitor/activator using purifed enzyme and Km concentrations of substrates (counterscreen for miR-21 project). hit rate 6.9% among 360,000. Potency, µM (highest dose often 57.5 µM), actives largely listed as inhibitors. purified FLuc, Km substrates, luminescence inhibition. AID 588342, 2011; note: nearly all actives have a fitted effect of over 55% in size
Target sequence (P08659 whole entry, looked up): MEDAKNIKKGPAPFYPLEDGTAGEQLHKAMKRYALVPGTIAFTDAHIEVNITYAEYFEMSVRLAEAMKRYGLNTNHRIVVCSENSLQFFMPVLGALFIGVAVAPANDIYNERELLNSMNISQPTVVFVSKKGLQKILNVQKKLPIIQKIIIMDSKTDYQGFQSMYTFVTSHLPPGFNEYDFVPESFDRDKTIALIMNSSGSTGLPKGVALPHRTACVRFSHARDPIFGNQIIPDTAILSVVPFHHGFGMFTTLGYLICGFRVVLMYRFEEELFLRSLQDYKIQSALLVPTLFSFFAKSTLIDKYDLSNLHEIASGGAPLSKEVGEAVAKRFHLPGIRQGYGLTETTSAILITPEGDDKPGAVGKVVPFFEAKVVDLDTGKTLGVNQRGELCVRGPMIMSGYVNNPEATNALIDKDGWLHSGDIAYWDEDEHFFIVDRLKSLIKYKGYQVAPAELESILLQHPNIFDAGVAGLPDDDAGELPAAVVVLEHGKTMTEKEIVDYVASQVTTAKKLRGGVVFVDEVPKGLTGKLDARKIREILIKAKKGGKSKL
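Purified P. pyralis luciferase (10nM final) with 10uM D-luciferin and 10uM ATP (Km levels) in 50mM Tris acetate pH 7.5, 10mM Mg acetate, 0.01% Tween-20, 0.05% BSA; qHTS 6-point titration, ~60 µM downward; luminescence read.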
NPC1 promoter act – qHTS Assay for NPC1 Promoter Activators; Huh7 NPC1 promoter luciferase reporter, 24 h; Potency, µM (titrated, usually from 9.22 µM), most hits filed as activators; hit rate 2.4% among 320,000; note: nearly all actives have a fitted effect of over 60% in size
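Stably transfected Huh7 (NPC1 promoter→luciferase), 1500 cells/well in Opti-MEM + 10% FBS, 2 h settle, then compound 24 h at 37 °C. Luminescence after 10 min with Amplite reagent.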
SMN2 splice up – qHTS Assay for Enhancers of SMN2 Splice Variant Expression; HEK293 SMN2-luciferase splicing reporter, luminescence, 30-36 h; Potency, µM (doses to about 46.1 µM), actives largely listed as activators; hit rate 2.8% among 210,000; AID 1458, 2008; note: nearly all actives have a fitted effect of over 55% in size
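HEK293 cells carry an SMN2 […]–luciferase reporter in which exon 7 inclusion puts luciferase in frame. Cells were plated 10-12 h before compound addition, then incubated 30-36 h at 37C. ONE-Glo luminescence was read; sodium butyrate at 4.5 mM final served as control.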
ELG1 genotox – qHTS screen for small molecules that induce genotoxicity in human embryonic kidney (HEK293T) cells expressing luciferase-tagged ELG1; Potency, µM (highest dose often 46 µM), most hits filed as activators; AID 504466, 2011; HEK293T ELG1-luciferase reporter, luminescence, 16 h; hit rate 1.3% among 330,000; note: nearly all actives have a fitted effect of over 60% in size
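Reporter readout depends on ELG1 protein level, which increases with genetic stress. After 16 hr compound exposure at 37 °C, luciferase activity was quantified using ONE-Glo.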
Hits are given with their value; n = inactive; u = inconclusive; x = no result shown; [ ] = dose if it differs, or a comment. Sampled rows, rich in hits. Any-hit rate of the full collection: about 9.2%. Calls come from the whole dose curve; as a rule, active = well fitted curve in the direction sought with a large enough effect; inconclusive = small, poorly fitted or top-dose-only effect, or another doubt; inactive = no such curve, though single readings can be large; an effect the other way counts as inactive or inconclusive.

SMILES	ELG1 repair inh	Rab9 prom act	FLuc counter	NPC1 promoter act	SMN2 splice up	ELG1 genotox
COc1cccc(NC(=O)Cn2c(=O)n(CCCCC(=O)NCc3ccc4c(c3)OCO4)c(=O)c3ccccc32)c1	x	x	n	x	n	x
COc1ccc2cc(-c3cccnc3)ncc2c1	u	u	3.8µM	2.2µM	x	u
O=C(COC(=O)c1ccc(Br)o1)Nc1ncc([N+](=O)[O-])s1	u	n	16.9µM	n	x	n
COC(=O)c1sc(NC(=O)COc2ccccc2C)nc1C	u	u	u	n	n	u
C=CC(=O)Nc1sc2c(c1C(N)=O)CCCC2	u	n	u	n	x	n
Cc1ccc(-c2ccc(/C=N/NC(=O)c3ccccc3O)o2)cc1	u	n	u	n	x	n
Cc1cccc(NC(=O)c2oc3ccccc3c2NC(=O)c2cc(=O)c3cc(Cl)ccc3o2)c1	x	x	n	x	n	x
COc1ccc(OC)c(CCNC(=O)CCn2nc(C)c3c(C)n(-c4ccccc4)nc3c2=O)c1	n	n	n	n	x	n
N/C(=N\OC(=O)c1ccc(Cl)c(Cl)c1)c1ccccn1	u	4.47µM	0.757µM	3.16µM	14.1µM	u
COCn1c(-c2ccc(OC)cc2)nc2ccccc21	u	2.5µM	6µM	u	14µM	u
COc1ccc(-c2[nH]c(-c3cc(OC)c4c(c3)OCO4)nc2-c2ccccc2)cc1	20.6µM	n	n	n	n	n
CSc1ccc(CCNC(=O)C(C)n2nc(C)c3sc4ccccc4c3c2=O)cc1 (stereo not given)	x	x	13µM	x	x	x
CCOCCCn1c(C)nc2c[n+](CC(=O)c3ccc4ccccc4c3)cc(Br)c21	u	n	n	n	x	n
COc1cc(NC(=O)C(C)C)ccc1NC(=O)c1ccco1	u	1.1µM	19µM	4µM	11µM	7.9µM
Cc1c(/C=N/NC(=O)c2cccnc2)c2ccccc2n1Cc1ccccc1	u	n	n	n	n	n
O=C(OCc1nc2ccccc2s1)c1cnccn1	u	n	10.7µM	n	n	u
CCOc1ccccc1NC(=O)C(NCCc1ccc(OC)cc1)c1ccccc1 (stereo not given)	u	n	27µM	n	x	n
O=C(COC(=O)c1ccc(Br)cc1)Nc1cccnc1Cl	n	n	n	n	x	n
Cc1ccc2nc(-c3ccc(NC(=O)CSc4nc(N)cc(=O)[nH]4)cc3)sc2c1	u	2.8µM	3.4µM	2.8µM	x	u
COc1ccc(-n2nc(C(=O)N3CCN(c4cccc(C(F)(F)F)c4)CC3)c3c4ccccc4n(C)c3c2=O)cc1Cl	x	x	n	x	n	x
CC1Oc2ccccc2C=C1/C=N\NC(=O)c1cccnc1 (stereo not given)	u	n	17µM	n	x	u
CC(=O)OC1C[C@@]2(C)C(c3ccoc3)OC(=O)C3O[C@@]32[C@]2(C)C(OC(C)=O)CC3C(C)(C)C(OC(C)=O)CC(OC(C)=O)[C@@]3(C)C12 (stereo not given in full)	x	x	x	x	n	x
CCCOc1ccc(C2C(=O)N(C3CCCCCC3)CC(=O)N2CCC2=CCCCC2)cc1OC (stereo not given)	x	x	n	x	x	x
CC(C)(C)NC(=O)c1ccc(NC(=O)c2ccccc2-c2ccccc2C(=O)O)cc1	n	n	n	n	x	n
Cc1noc(C)c1C(=O)Nc1nc2ccc(F)cc2s1	u	3.2µM	4.3µM	1.6µM	x	u
CNc1ccccc1C(C)(C)c1cc(-c2cccc(OC)c2)no1	1.46µM	n	n	n	n	n
Cc1nc2cc(NC(=O)N3c4ccccc4CC3C)ccc2n1C (stereo not given)	u	0.45µM	1.7µM	0.5µM	2.8µM	u
COc1ccc(S(=O)(=O)Nc2cccc(-c3ccc(N4CCCC4)nn3)c2)cc1OC	x	x	16.9µM	x	x	x
O=C(CN1C(=O)c2ccccc2S1(=O)=O)c1ccc(OC(F)F)cc1	12µM	n	12µM	n	x	n
